# Source: PubChem BioAssay (National Center for Advancing Translational Sciences (NCATS))
# A selection: hits, their analogues and other compounds. The true share with any hit is near 3.1%.
# GCN5L2 inh: inhibitors of human GCN5L2 histone acetyltransferase; Q92830; GCN5L2 HAT assay, ThioGlo1 CoA-SH fluorescence; Potency, µM (highest dose often 58.9 µM), inactives show top-dose activity change, negative = inhibition, most hits filed as inhibitors; 390,000 compounds, 0.21% hits; also: potency is read from the fitted curve at half-maximal effect
#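 Fluorescence readout, Ex340nm/Em540nm: ThioGlo1 (50uM final) reacts with free CoA thiol released as 20nM GCN5L2 acetylates H3(1-25) peptide (75uM) using acetyl-CoA (70uM). Compound and enzyme sat 15 min beforehand; 20 min room-temperature reaction.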
# PI4K2A block: inhibitors of human PI4K2A; purified PI4K2A, ADP-Glo luminescence, 1 h; active compounds read low; AID 1346378; activity change, negative = inhibition, % at 76.9 µM; 420,000 compounds, 0.13% hits; Q9BTU6; in the data active = activity change below about -50%; inconclusive = mostly about -30% to -49%;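 also: -100% = wells without enzyme as full effect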
# Target sequence (Q9BTU6 whole entry, looked up): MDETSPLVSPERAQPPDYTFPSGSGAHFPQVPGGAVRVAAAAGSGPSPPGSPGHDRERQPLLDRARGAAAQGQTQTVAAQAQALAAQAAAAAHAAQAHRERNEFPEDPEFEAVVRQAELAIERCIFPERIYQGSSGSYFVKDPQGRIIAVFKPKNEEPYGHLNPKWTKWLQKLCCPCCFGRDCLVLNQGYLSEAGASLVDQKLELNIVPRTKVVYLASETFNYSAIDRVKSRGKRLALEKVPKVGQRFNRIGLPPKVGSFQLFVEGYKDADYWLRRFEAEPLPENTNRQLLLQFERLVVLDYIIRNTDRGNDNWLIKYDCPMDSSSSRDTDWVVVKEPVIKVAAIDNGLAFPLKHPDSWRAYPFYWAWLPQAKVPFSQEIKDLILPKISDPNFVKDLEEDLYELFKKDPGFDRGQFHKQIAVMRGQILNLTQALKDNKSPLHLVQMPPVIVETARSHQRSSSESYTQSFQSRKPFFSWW
#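 Compounds are screened against recombinant PI4K2A using PI as substrate and ATP, the latter dispensed at 300 microM. Reactions run one hour at ambient temperature before ADP-Glo detection; full inhibition defined by wells lacking enzyme.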
# VDR inhibitor: blocks the human vitamin D receptor; 400,000 compounds, 0.93% hits; VDR-SRC2-3 peptide fluorescence polarization, 2 h; P11473; Potency, µM, for the others: max response, negative = inhibition, most hits filed as inhibitors; also: potency is read from the fitted curve at half-maximal effect
#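 After 23 nl compound addition and a short centrifugation, plates sat for 2 hours at ambient temperature; polarization of fluorescence then indicated loss of VDR binding to peptide SRC2-3.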
# PLK1 PBD inh: blocks phosphopeptide binding to human PLK1 polo-box domain; Potency, µM, inactives show max response, negative = inhibition, usual class: inhibitors; Plk1 PBD binding of FITC phosphopeptide, fluorescence polarization; 360,000 compounds, 2.8% hits; P53350; also: potency is read from the fitted curve at half-maximal effect; series mostly up to about 57 µM; nearly all actives have a fitted effect of over 65% in size
# GLS inh: glutaminase GLS (human) inhibition | GLS enzymatic activity, qHTS titration | Potency, µM (doses to about 45.5 µM), for inactives: top-dose activity change, negative = inhibition, most hits filed as inhibitors | 410,000 compounds, 0.21% hits; also: potency is read from the fitted curve at half-maximal effect
#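 hKGA in 45 mM KH2PO4 (pH 8.2), 0.02% Tween-20 with compound, then 1mM L-Glutamine (stock as added) plus glutamate oxidase/HRP/Amplex red coupling mix. Fluorescence read initially and after 30 min at RT; signal change reflects glutamate formation.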
# Starred values were filed as active, the others as inactive; ? = inconclusive; . = not tested or not shown. Unless noted, calls follow the shape of the dose curve; as a rule, active = well fitted curve in the direction sought with a large enough effect; inconclusive = small, poorly fitted or top-dose-only effect, or another doubt; inactive = no such curve, though single readings can be large; an effect the other way counts as inactive or inconclusive. Unless noted, % is scaled to controls: 0 for no effect and ±100 for the full control effect.
SMILES,GCN5L2 inh,PI4K2A block,VDR inhibitor,PLK1 PBD inh,GLS inh
CCn1ncc(Br)c1C(=O)Nc1ccccc1OC,-12%,3,-12%,21µM*,-6%
O=C(c1ccc2ncsc2c1)N1CCN(c2ccccc2Cl)CC1,3%,-4,24%,?,-7%
O=S(=O)(c1cccc(C(F)(F)F)c1)N1CCC(c2cc(-c3cccc4ccccc34)n[nH]2)CC1,-8%,-2,?,19µM*,126%
CCSc1nnc(NC(=O)CSc2sc3c(O)cc(=O)[nH]c3c2C#N)s1,?,-6,16%,12µM*,20%
Cc1c(C)c2ccc(OCC(=O)N[C@@H](Cc3ccccc3)C(=O)O)cc2oc1=O,-2%,-7,7%,-5%,16µM*
CCCCCCCCCCCCCCCCN,-5%,0,1%,.,6%
O=c1cnc2cncnc2n1Cc1ccc(F)cc1,-5%,.,?,.,.
COc1ccc2nc(NC(=O)c3nc(S(=O)(=O)Cc4ccccc4F)ncc3Cl)sc2c1,?,-20,-5%,.,7%
CC1CCc2nc(-c3cc4ccc(O)cc4oc3=O)sc2C1 (stereo unspecified),.,.,-18%,.,.
COC(=O)CSc1nnc(-c2ccc(NS(=O)(=O)c3c(C(C)C)cc(C(C)C)cc3C(C)C)cc2)o1,.,-7,.,.,.
COc1ccc(-c2cn3c(n2)sc2cc(C(=O)NCCc4ccccc4)ccc23)cc1,-12%,2,16%,.,-8%
COc1ccc(-c2nnc(SCC(=O)NN=C(C)c3cccc4ccccc34)n2-c2ccc(C)cc2)cc1,.,0,.,.,.
Cc1ccc2nc(-c3ccccn3)c(Nc3ccccc3C)n2c1,-6%,0,-7%,-14%,11%
CCCC1CCC2(CCCN2CCOC(=S)NCc2cccc(C)c2)CC1 (stereo unspecified),.,3,.,.,.
COc1cc(OC)c(Cl)cc1N,-8%,1,-29%,6.7µM*,?
COc1ccc(NC(=S)NC(NC(=O)C(C)C)C(Cl)(Cl)Cl)c([N+](=O)[O-])c1 (stereo unspecified),1%,73,3%,27µM*,2%
COc1cccc(OC)c1C(=O)NCCSC1CCCCC1,0%,3,?,27µM*,45%
COC(=O)[C@]12C[C@H](CC(=O)N3CCSCC3)C(=O)N(Cc3ccc4c(c3)OCO4)C1=C[C@H](C(C)C)O[C@@H]2C1CC1,.,-2,.,.,.
O=C(CCSc1ccccn1)c1ccccc1,2%,1,?,?,-3%
O=C(N/N=C/c1ccc(N2CCOCC2)s1)c1ccccc1Cl,-13%,-2,?,24µM*,47%
CN(C)c1ccc(C=c2c3ccccc3n3c2c2ccccc2[n+]3C)cc1,.,-26,-93%,24µM*,-11%
COCCCNC(=O)CCCn1c(SCC(=O)c2ccc(F)cc2)nc2c(sc3ccccc32)c1=O,-5%,1,-7%,.,4%
CCOC(=O)[C@]12CCCC=C1N(Cc1ccc(OC)cc1)C(=O)[C@@H]2CC(=O)NCc1ccc(C)o1,.,4,.,.,.
COc1ccc(C(=O)Nc2ccccc2C(=O)NC(Cc2c[nH]c3ccccc23)C(=O)O)cc1 (stereo unspecified),-3%,0,-9%,24µM*,15%
CSC1=NC(C)(C)C=C(/C=C/c2ccc(Cl)cc2)N1,-15%,10,32µM*,?,3%
SMILES,GCN5L2 inh,PI4K2A block,VDR inhibitor,PLK1 PBD inh,GLS inh
Cc1cc(C)c(Nc2cc(S(=O)(=O)O)c(N)c3c2C(=O)c2ccccc2C3=O)c(C)c1,?,?,?,24µM*,16%
CC[C@H](C)[C@H](N)C(=O)O,.,1,.,.,.
C[C@@H]1COc2cc(Br)ccc2S(=O)(=O)N1Cc1cn(Cc2ccc(Cl)cc2)nn1,.,0,.,.,.
Cc1cccc(C(=O)n2c(=S)nc3cc(C)ccn32)c1,-27%,-12,-19%,21µM*,-2%
Cc1ccn2c(c1)nc(=S)n2C(=O)c1ccccc1,-5%,-3,-5%,21µM*,-9%
O=C(O)CCSc1ccccn1,-1%,6,-9%,13µM*,6%
O=C(NCCc1ccc(Cl)cc1)C(=O)NCC(c1ccc2c(c1)OCO2)N1CCOCC1 (stereo unspecified),-9%,-5,-4%,.,9%
CCOC(=O)c1sc(=S)n(C)c1NC(=O)c1ccccc1,-5%,2,79µM*,7.5µM*,-5%
O=C(c1cccn(Cc2ccc(C(F)(F)F)cc2)c1=O)N1CCOCC1,-8%,2,-3%,27µM*,3%
Cc1nc(SCC(N)=O)[nH]c(=O)c1C,.,-3,.,.,.
COc1ccccc1-n1c(C)cc(/C=C2/C(=N)N3C(=NC2=O)SN=C3S(C)(=O)=O)c1C,-24%,4,-19%,?,2%
CCOC(=O)c1ccc(C(=S)N2CCCC2)cc1,-5%,5,-8%,7.5µM*,-25%
CCN(CC)c1ccc2cc(-c3nc4ccccc4[nH]3)c(=O)oc2c1,-1%,-2,-5%,27µM*,?
Cc1ccc2ccc(Cl)cc2n1,.,-3,.,.,.
CCCCn1c(=O)[nH]c(=O)c2c1nc(Cn1ncc(Cl)c(Cl)c1=O)n2CCC,1%,-16,?,30µM*,-15%
O=C(c1cccs1)N1CC[C@H]2[C@H](CCCN2Cc2ccc(F)cc2)C1,.,4,.,.,.
C/C(=N\NC(=O)c1ccc([N+](=O)[O-])cc1)c1cc2ccccc2oc1=O,49%,3,-25%,30µM*,-14%
CC(C)CN1CC[C@@]2(CCCN(C(=O)c3csnn3)C2)C1,8%,.,7%,.,.
CCCCC(=O)N1C(C)CCC1C (stereo unspecified),.,7,.,24µM*,-6%
CC(Sc1nc(N)c2c3c(sc2n1)CSC(C)(C)C3)C(=O)Nc1ccccc1 (stereo unspecified),-4%,-7,40µM*,8.4µM*,?
O=C(O)c1ccccc1-c1c2ccc(=O)cc-2oc2cc(O)ccc12,?,.,2%,.,20%
CC(=O)c1ccc2c(c1)C1C=CCC1C(c1ccncc1)N2 (stereo unspecified),-5%,-9,-16%,-16%,5%
O=C(CCN1C(=O)/C(=C/C=C/c2ccccc2)SC1=S)Nc1nccs1,-1%,3,11%,-11%,6%
